Compound activity from PubChem BioAssay.
Shown are actives, neighbours in structure and some others; about 5.7% of the full set was active somewhere.
GLP1R cytotox – qHTS of GLP-1 Receptor Inverse Agonists: Cytotox Screen | HEK293 cAMP-luciferase reporter cells, luminescence, 24 h | 410,000 tested, 0.13% active | Potency, µM (highest dose often 38.3 µM), actives largely listed as inhibitors;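 note: loss of luciferase light is scored as toxicity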
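Quantitative HTS format, 1536 wells, 200 cells/uL seeded. Compounds: 23 nL, 24 h, 37 °C. Detection: luciferase reagent, luminescence at 12 min RT; decreased signal taken as cytotoxic.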
GLP1R ag – qHTS of GLP-1 Receptor Agonists | Potency, µM (top dose mostly 45.6 µM), hits mostly activators | AID 624172, 2012 | HEK293 GLP-1R CRE-luciferase, luminescence, 4-6 h; cells express a hypersensitive GLP-1R form | 380,000 tested, 0.007% active
Target sequence (P43220 whole entry, looked up): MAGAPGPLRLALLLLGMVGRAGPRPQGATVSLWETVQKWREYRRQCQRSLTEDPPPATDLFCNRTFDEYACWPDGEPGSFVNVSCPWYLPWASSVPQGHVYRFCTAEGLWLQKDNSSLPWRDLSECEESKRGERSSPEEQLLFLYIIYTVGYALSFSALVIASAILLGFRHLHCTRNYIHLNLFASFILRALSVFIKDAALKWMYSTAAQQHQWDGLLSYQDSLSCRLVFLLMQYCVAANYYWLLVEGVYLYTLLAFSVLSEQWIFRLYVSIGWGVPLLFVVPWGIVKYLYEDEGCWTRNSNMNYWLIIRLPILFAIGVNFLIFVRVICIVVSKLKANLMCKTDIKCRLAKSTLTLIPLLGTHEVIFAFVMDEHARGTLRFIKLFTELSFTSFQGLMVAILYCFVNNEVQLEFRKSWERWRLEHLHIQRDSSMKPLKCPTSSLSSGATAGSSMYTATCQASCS
D3 antag – qHTS of D3 Dopamine Receptor Antagonist: qHTS; D(3) dopamine receptor (Homo sapiens), P35462; D3R cells, DiscoveRx beta-arrestin luminescence, antagonist mode; hits give low values; max response, negative = inhibition, %; 360,000 tested, 2.5% active; in the data active = max response below about -50%; inconclusive = no clear call, values can overlap the other calls
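Cells plated overnight at 1500 cells/well, then exposed to library compounds with dopamine controls for 90 minutes at 37 degrees C. DiscoveRx reagent added for 30–60 minutes at room temperature; luminescence read, quantitative HTS format.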
ClpP mod – qHTS Assay for Activators of ClpP; Potency, µM (top dose mostly 57.5 µM); 340,000 tested, 1.9% active; ATP-dependent Clp protease proteolytic subunit (Bacillus subtilis (strain 168)), P80244; purified B. subtilis ClpP, FRET peptide cleavage, 20 min; AID 651965, 2013; active = well fitted falling curve with a large enough effect; inconclusive = small, poorly fitted or top-dose-only effect; inactive = no such curve, though single readings can be large or run the other way; note: the source files actives as falling curves though it sought activators and does not explain the sign; nearly all actives have a fitted effect of over 65% in size
Target sequence (P80244 whole entry, looked up): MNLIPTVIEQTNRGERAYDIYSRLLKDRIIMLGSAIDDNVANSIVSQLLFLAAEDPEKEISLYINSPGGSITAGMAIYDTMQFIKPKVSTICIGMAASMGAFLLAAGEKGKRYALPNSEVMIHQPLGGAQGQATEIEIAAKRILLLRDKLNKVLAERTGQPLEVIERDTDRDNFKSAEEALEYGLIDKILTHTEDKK
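ClpP 10 microg/mL final, pH 8 Tris/KCl buffer with BSA, glycerol, Tween-20; compound pinned in; FRET-FV substrate; RT 20 min; Ex320/Em430; ΔFRET vs ADEP 5.8 microM, DMSO, no enzyme.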
GLP1R inv ag – qHTS of GLP-1 Receptor Inverse Agonists (Inhibition Mode). HEK293 GLP-1R CRE-luciferase, luminescence, 24 h; GLP-1R form is constitutively active. Potency, µM (series often up to 38.3 µM), usual class: inhibitors. 410,000 tested, 1.6% active. AID 624417, 2012; note: nearly all actives have a fitted effect of over 55% in size
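HEK293 cells stably co-expressing constitutively active GLP-1R and a cAMP-responsive luciferase reporter were seeded in DMEM with 10% Nu serum, given compounds after 12 h, and incubated 24 h at 37 deg C. Luminescence was then read.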
D3 ag – qHTS of D3 Dopamine Receptor Agonist: qHTS. 410,000 tested, 0.58% active. D(3) dopamine receptor (Homo sapiens), P35462. max activation, %. D3R DiscoveRx beta-arrestin cells, luminescence, 90 min. AID 652048, 2013; in the data active = max activation above about 30%
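Agonist mode: compounds and dopamine controls were applied to plated cells for 90 min at 37 degrees C after an overnight attachment at 1500 cells/well. Luminescent read-out followed 30 - 60 minutes at room temperature with DiscoveRx detection reagent.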
A number is an active result; – = inactive; ? = inconclusive; · = no result shown; ! = not active in a repeat. Unless noted, calls come from the whole dose curve; as a rule, active = well fitted curve in the direction sought with a large enough effect; inconclusive = small, poorly fitted or top-dose-only effect, or another doubt; inactive = no such curve, though single readings can be large; an effect the other way counts as inactive or inconclusive.

SMILES | GLP1R cytotox | GLP1R ag | D3 antag | ClpP mod | GLP1R inv ag | D3 ag
O=C1C2C3C=CC(C4CC34)C2C(=O)N1CCCCN1CCN(c2ccc(F)cc2)CC1 (centres undefined) | – | – | -85.0 | – | ? | –
C=C1CC[C@H](O)CC1=C/C=C1\CCC[C@]2(C)[C@@H]([C@H](C)CC[C@@H](O)C(C)(C)O)CC[C@@H]12 | · | · | · | · | · | –
O=C1C2C3C=CC(C3)C2C(=O)N1CCN1CCN(S(=O)(=O)c2ccc3ccccc3c2)CC1 (centres undefined) | – | – | – | – | 11µM | –
COc1ccc(CN(Cc2ccccc2)C(=O)C2CC2)cc1COc1ccc(NC(C)=O)cc1 | · | · | · | – | · | ·
CCn1c(SCc2ccccc2)nnc1C1CCN(S(=O)(=O)c2ccc(OC)cc2)CC1 | – | – | – | – | – | –
COc1ccc(NC(=O)COC(=O)c2cc(SC)ccc2Cl)c(OC)c1 | – | – | – | – | – | 32.4
Cc1ccc(-c2cc(C)nc3nc(N)nn23)cc1 | – | – | – | 14µM | – | –
O=C(Cn1cnc2ccccc2c1=O)N1CCN(Cc2ccccc2)CC1 | – | – | – | 20µM | – | –
CCN(CC)S(=O)(=O)c1cc(NC(=O)CSc2nnc(N)s2)ccc1C | – | – | – | – | – | –
Cc1c(Cl)cccc1NC(=O)CCn1cnnn1 | – | – | · | – | – | –
OC(CNC1Cc2ccccc2C1)COc1ccc(F)cc1 (centres undefined) | – | – | -64 | · | ? | –
CC(C)Oc1ccc(C(=O)Nc2nc3ccccc3[nH]2)cc1 | – | – | – | · | 1.12µM | –
ClC(Br)=C(n1cnc2ccccc21)n1cnc2ccccc21 | – | – | – | 25.1µM | – | –
COc1cccc(NC(=O)CSc2nnc(NC(=O)C3CC3)s2)c1 | – | – | -57 | · | – | –
CC(C)(C)C1CCc2c(sc(NC(=O)c3ccc(Cl)cc3)c2C(=O)NCc2ccco2)C1 (centres undefined) | – | · | · | – | – | –
CC1(C(=O)Nc2ccc3c(c2)OCCO3)CCN1C(=O)C/C=C/c1ccccc1 (centres undefined) | – | – | – | – | – | –
Clc1ccccc1C(c1ccccc1)(c1ccccc1)n1ccnc1 | – | – | – | – | 10µM | –
COc1ccc(N2C(=O)CS(=O)(=O)C23C(=O)N(Cc2c(F)cccc2Cl)c2ccccc23)cc1 (centres undefined) | – | – | · | – | – | –
CCN1C(=O)/C(=C\N2CCN(c3ccc(F)cc3)CC2)SC1=S | – | – | – | – | – | 34
COc1ccc(NC(=O)c2coc(=O)c3ccccc23)cc1OC | – | · | · | – | – | –
CCOc1ccccc1NC(=O)NNC(=O)c1ccc2ccccc2c1 | – | – | – | 32µM | ? | –
COc1ccc(CNC(=O)CSc2nc(-c3ccc(OC)cc3)cc(C(F)(F)F)n2)cc1 | – | – | · | – | – | –
C=C1CCN([C@H](C(=O)NCc2ccc(Cl)c(Cl)c2)C(C)C)S(=O)(=O)c2ccccc21 | – | – | – | – | 10µM | –
O=C(Cn1ccc2ccccc2c1=O)NCCC(=O)N1CCN(c2cccc(Cl)c2)CC1 | – | – | – | – | ? | –
COc1ccc(C(=O)Nc2scc(-c3ccc(Cl)cc3Cl)c2C(N)=O)cc1 | – | – | – | 28µM | – | –
SMILES | GLP1R cytotox | GLP1R ag | D3 antag | ClpP mod | GLP1R inv ag | D3 ag
Cc1ccc(C(=O)Nc2ccc3oc(-c4cccnc4)nc3c2)c(Cl)c1 | – | · | · | ? | – | –
O=C(O)c1ccc(Nc2ccc([N+](=O)[O-])c3nonc23)cc1 | ? | – | -77.3 | · | – | –
O=C(Nc1ccc(S(=O)(=O)NCc2cccnc2)cc1)c1ccccc1Cl | – | – | -83 | – | – | –
CCOC(=O)c1c(NC(C)=O)sc2c1CCC(C=O)=C2Sc1ccccc1 | – | – | -58 | – | ? | –
O=C(Nc1nnc(-c2ccccc2Cl)o1)c1ccc(S(=O)(=O)N2CCCCCC2)cc1 | – | – | – | – | ? | –
Cc1nc(-c2ccccc2)sc1CCNC(=O)C(=O)Nc1ccc(F)c(Cl)c1 | – | – | · | – | – | –
c1ccc2c(c1)OCC(CNCC1COc3ccccc3O1)O2 (centres undefined) | – | – | -81 | · | – | –
COC(=O)CN1CCN(C(c2ccccc2)c2ccccc2)CC1 | – | – | – | – | – | –
Cc1cc(C)n2ncc(C(=O)NCc3ccc(Cl)cc3)c2n1 | – | – | – | ? | – | –
Cc1ccc(S(=O)(=O)CC(O)COc2ccc(F)cc2Cl)cc1 (centres undefined) | – | – | -63.7 | – | – | –
COc1ccc(OC)c2nc3c(C(=O)NCCN(C)C)cccc3nc12 | 7.1µM | – | – | – | ? | –
Cc1ccc(OCc2n[nH]c(=S)n2-c2ccc(Cl)cc2)cc1 | – | – | – | – | – | –
CN(C)c1ccc(C(=S)Nc2ccccc2)cc1 | – | – | – | – | ? | –
O=C(CCC(=O)N1CCOc2ccc(Cl)cc21)NCCCN1CCOCC1 | – | – | – | – | – | –
NNc1nc2sc3c(c2c(=O)n1Cc1ccccc1)CCC3 | – | – | – | · | – | –
O=C(CCc1ccc(S(=O)(=O)NCc2ccccc2)cc1)NCc1cccnc1 | – | – | – | 14µM | – | –
CN(Cc1ccccc1)C(=O)[C@@H]1CCCN1C(=O)[C@@H]1CCCN1C(=O)c1cccc2ccccc12 | – | – | -50 | – | – | –
COc1ccc(NC(=O)COC(=O)c2c3c(nc4ccccc24)CCCC3)cc1 | – | – | – | – | ? | –
